High-throughput results as filed in PubChem BioAssay.
Compounds with a hit are over-represented: about 2.2% of the library has one in this group of screens.
HSP90 inh: blocks HSP90-mediated luciferase refolding in reticulocyte lysate; Rabbit reticulocyte lysate, luciferase refolding luminescence, 3 h; inhibition, % at 5.6 µM; AID 1789; actives 0.91% (n = 290,000);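 active means inhibition above the screen-wide mean plus 3 SD, computed separately per campaign, cut at about 16% in these data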;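 further: 0% = DMSO wells and 100% = 60 µM geldanamycin wells; inhibitors lower the luminescence because luciferase stays unfolded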
TWEAK-Fn14 inh: blocks TWEAK-Fn14 interaction in a reporter cell assay. TWEAK-stimulated Fn14 reporter cells, luciferase luminescence, 8 h. actives 2% (n = 360,000). inhibition, % at 10 µM; in the data active means inhibition above about 50%
LGR2 antag: inhibitors of bursicon-induced Drosophila LGR2 receptor cAMP signaling; AID 720647; actives 0.35% (n = 380,000); inhibition, % at 9.99 µM; HEK293 LGR2, CRE-luciferase, bursicon-stimulated, 4 h;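 active means drop in luminescence signal, shown as inhibition above about 50% in the replicate tests, limit read from the data, passing the limit was not always enough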;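 further: agonist challenge used bursicon conditioned medium at about half maximal strength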
TROY signal inh: blocks TROY-dependent signaling in reporter cells. Q293 LMP1-TROYcd NF-kB luciferase reporter, 4 h. inhibition, % at 10 µM. actives 0.98% (n = 360,000);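 active means compounds whose plate-normalised and pattern-corrected inhibition of the luciferase reporter signal at the single screening dose is 50% or more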
Starred values were filed as active, the others as inactive; ? = inconclusive; nt = no result given.

SMILES | HSP90 inh | TWEAK-Fn14 inh | LGR2 antag | TROY signal inh
O=C(Nc1ccc(N2CCN(C(=O)c3ccc(Cl)cc3)CC2)cc1)c1cc2ccccc2o1 | 8 | 90* | ? | 69*
COc1ccc(C/C(C)=N/NC(=S)Nc2ccc(C(C)C)cc2)cc1 | -1 | -30 | -17 | -16
C[C@@H]1CCCCO[C@@H](CN(C)S(=O)(=O)c2ccc(F)cc2)[C@H](C)CN([C@@H](C)CO)C(=O)c2cc(NC(=O)CCC(F)(F)F)ccc2O1 | nt | nt | -14 | nt
CC(C)CC#Cc1ccc2c(c1)O[C@H](CN(C)C(=O)c1cnccn1)[C@@H](C)CN([C@H](C)CO)S2(=O)=O | nt | nt | 7 | nt
COc1ccccc1NS(=O)(=O)c1cccc(NC(=O)Nc2ccc(Cl)cc2)c1 | 0 | 84* | 32 | 59*
CCN(CC)C(=O)Oc1ccc2c(=O)c(-c3ccc(OC)cc3)coc2c1 | -4 | 20 | -26 | 22
COc1ccc([C@H]2CC(=O)C=C(c3cc(Cl)ccc3C)C2)cc1 | nt | 15 | 0 | -3
NC(=O)NC(=O)CSc1nc2sc(-c3ccccc3)cc2c(=O)n1-c1ccccc1 | 2 | 58* | 18 | 13
CO[C@@H]1CN(C)C(=O)c2ccc(NC(=O)C3CC3)cc2OC[C@@H](C)N(C(=O)c2ccccn2)C[C@H]1C | nt | nt | -8 | nt
CCc1c(C(=O)N/N=C/c2ccc(OCc3ccc(F)cc3)c(OC)c2)nnn1-c1nonc1N | 6 | 55* | -14 | 14
C[C@@H]1CN([C@H](C)CO)C(=O)c2cc(NC(=O)Nc3cccc4ccccc34)ccc2O[C@@H](C)CCCCO[C@@H]1CN(C)S(=O)(=O)c1cccs1 | nt | nt | 0 | nt
O=C1/C(=C/c2ccc3c(c2)OCO3)SC(=S)N1CCC(=O)N(CCO)c1ccccc1 | nt | 39 | 9 | 27
COc1ccc(OCC(=O)N2CCN(c3nnc(-c4ccc(C)cc4)c4ccccc34)CC2)cc1 | 1 | -2 | 59* | 59*
O=C(Nc1ccc(CN2CCOCC2)cc1)c1ccc(-c2cccc(Cl)c2)o1 | -2 | 57* | nt | 45
Cc1nc(Nc2nc(CSc3nc4ccccc4[nH]3)cc(=O)[nH]2)nc2ccccc12 | 5 | 92* | 82* | 46
COc1cc(SC#N)ccc1N=Cc1c(C)[nH]n(-c2cccc3ccccc23)c1=O | 16* | nt | nt | nt
N#CNC(=Nc1ccccc1)SCc1ccc(C(=O)O)cc1 | 0 | 1 | -14 | 2
COc1ccc(-n2c(C)c(C(C)=O)c3cc(OC(C)=O)ccc32)cc1 | -6 | 84* | 25 | 52*
O=C(NCCc1c[nH]c2ccccc12)C1CCC(Cn2c(=S)[nH]c3ccccc3c2=O)CC1 (stereo not drawn) | 2 | 62* | nt | 29
Cc1cccc(Oc2ccc(N)cc2)c1 | 10 | -5 | nt | -35
C[C@H](CO)N1C[C@H](C)[C@H](CN(C)C(=O)Nc2ccc(F)cc2)OCCCC[C@H](C)Oc2ccc(NC(=O)C3CCCCC3)cc2C1=O | nt | nt | 83* | nt
CC(=O)N(C)C[C@@H]1[C@H](c2ccc(-c3ccccc3F)cc2)[C@H](CO)N1C(C)=O | nt | nt | 6 | nt
CC(=O)c1c(N2CCOCC2)[nH]c(-c2ccccc2)nc1=S | -6 | 15 | -10 | 67*
COc1cc(-c2nc(-c3cccnc3)no2)cc(OC)c1OC | -1 | -8 | -2 | -10
C/C(=N\NC(=O)c1ccc2c(c1)OCCO2)c1ccccc1 | -2 | 70* | -45 | -37
SMILES | HSP90 inh | TWEAK-Fn14 inh | LGR2 antag | TROY signal inh
CCCCNc1nc(NCc2ccccc2)nc2ccccc12 | nt | 34 | 33 | 55*
Cc1nc2cc(NC(=O)N3c4ccccc4CC3C)ccc2n1C (stereo not drawn) | 13 | 57* | 12 | 39
COc1ccc(C(=O)c2[nH]c(N)c(C(=O)NCCc3c[nH]c4ccccc34)c2-c2c(F)cccc2Cl)cc1 | nt | 54* | 26 | 23
O=C(Cc1ccccc1)Nc1ncnc2c1C(c1ccccc1)c1c(ccc3ccccc13)O2 (stereo not drawn) | nt | 51* | 0 | 39
O=C(C1CCCC1)N1C[C@@H]2N[C@H](C1)C2c1ccc(-c2cccc(F)c2)cc1 (stereo partly drawn) | nt | nt | -16 | nt
Cc1ccc(S(=O)(=O)CCC(=O)N2CCc3ccccc32)cc1 | 1 | -9 | nt | -36
COc1ccc(/C=C/C(=O)c2ccc([N+](=O)[O-])o2)cc1OC | nt | nt | 99* | nt
N/C(=N\OC(=O)c1ccc(Cl)c([N+](=O)[O-])c1)c1ccccn1 | 6 | 2 | 7 | -1
